Measurements as given in PubChem BioAssay (NCATS).
A number with no mark means an inactive call. Inconclusive results are not listed. A call without a number means that no potency is given here. The source made the active and inactive calls. Calls come from the whole dose curve; as a rule, active = well fitted curve in the direction sought with a large enough effect; inconclusive = small, poorly fitted or top-dose-only effect, or another doubt; inactive = no such curve, though single readings can be large; an effect the other way counts as inactive or inconclusive.

What was measured:
[1] = HPAF-II 18hr Apoptosis Induction qHTS against the NCATS CANVASS Library (AID 1347360); note: potency is the fitted concentration of half-maximal effect
Procedure, shortened: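 HPAF-II cells at 500/well were exposed for 18 h at 37 C to an 11-point compound series. Caspase-3/7 activity was read by Caspase-Glo luminescence after 15 min at RT.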

[2] = system: NAD(P)H diaphorase (Clostridium kluyveri); test: Diaphorse counterscreen qHTS: Assay Interference Panel against the NCATS CANVASS Library (AID 1347362); note: potency is the fitted concentration of half-maximal effect
Procedure, shortened: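 Counterscreen for coupling-enzyme interference: resorufin fluorescence from resazurin/NADH turnover, read after 5 min at room temperature. Compounds were tested over an 11-point series after 15 min dark preincubation with diaphorase in PBS-Tween.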

[3] = qHTS for ATAD5 Agonist screened against the NCATS CANVASS Library (AID 1347367);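 note: luciferase reporter driven by ATAD5 which rises upon DNA damage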
Procedure, shortened: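 Luciferase reporter under ATAD5 control, stably integrated in HEK293T cells (2000/well). Compounds (11 points) incubated 16 h at 37C; viability read first by CellTiter-Fluor, then luminescence reporting ATAD5 activation. MMS positive control.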

[4] = G06 Cancer Cell Toxicity qHTS against the NCATS CANVASS Library (AID 1347368); note: nearly all actives have a fitted effect of over 60% in size; note: potency is the fitted concentration of half-maximal effect
Procedure, shortened: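 Viability measured by CellTiterGlo ATP luminescence after 72 hr at 37C, 5% CO2. Canine G06 glioma cells plated at 500/well. Compounds tested as 11-point qHTS titrations.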

[5] = qHTS for ATAD5 Antagonist screened against the NCATS CANVASS Library (AID 1347370); note: nearly all actives have a fitted effect of over 65% in size; note: potency is the fitted concentration of half-maximal effect
Procedure, shortened: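 Compounds (11-point) co-dosed with 10 µM 5-FUrd for 16 h at 37 °C onto HEK293T-ATAD5 luciferase reporter cells. Viability measured by CellTiter-Fluor fluorescence, then ATAD5 reporter signal by luminescence.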

[6] = J3T Cancer Cell Toxicity qHTS against the NCATS CANVASS Library (AID 1347371); note: potency is the fitted concentration of half-maximal effect
Procedure, shortened: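 Cytotoxicity read as CellTiterGlo ATP luminescence after 72 h incubation (37C, 5% CO2) of J3T canine glioma cells (500/well) with an 11-point compound series.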

[7] = target: Nuclear receptor subfamily 1 group I member 3 (Homo sapiens) (UniProt Q14994); test: qHTS for Constitutive Androstane Receptor (CAR) Antagonist screened against the NCATS CANVASS Library (AID 1347372);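 note: cells stimulated with 50 nM CITCO agonist so inhibition reflects antagonism; series mostly up to about 46 µM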
Chain of Nuclear receptor subfamily 1 group I member 3 (Homo sapiens) (Q14994 whole entry, looked up): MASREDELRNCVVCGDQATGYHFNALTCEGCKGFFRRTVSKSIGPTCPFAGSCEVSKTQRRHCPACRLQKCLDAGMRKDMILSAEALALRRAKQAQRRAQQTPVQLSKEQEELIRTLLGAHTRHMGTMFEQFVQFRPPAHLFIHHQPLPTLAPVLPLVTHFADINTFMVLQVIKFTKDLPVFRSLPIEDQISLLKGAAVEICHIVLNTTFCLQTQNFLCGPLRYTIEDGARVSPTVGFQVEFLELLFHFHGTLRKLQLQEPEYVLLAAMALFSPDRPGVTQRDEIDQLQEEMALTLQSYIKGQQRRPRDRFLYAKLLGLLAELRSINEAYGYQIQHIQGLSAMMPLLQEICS
Procedure, shortened: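 Antagonist mode: compound added alongside 50 nM CITCO to HepG2-hCAR-CYP2B6 reporter cells, 24hr at 37C. Viability by CellTiter-Fluor fluorescence, then CAR-driven luciferase by ONE-Glo luminescence.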

[8] = target: Nuclear receptor subfamily 1 group I member 3 (Homo sapiens) (UniProt Q14994); test: qHTS for Constitutive Androstane Receptor (CAR) Agonist screened against the NCATS CANVASS Library (AID 1347373);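 note: every well also contained 1.5 µM PK11195 alongside the test compound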
Procedure, shortened: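 Agonist mode with 1.5uM PK11195 present: compounds for 24hr on HepG2-hCAR-CYP2B6 cells. CellTiter-Fluor fluorescence (ex 405, em 540 nm) gives viability; ONE-Glo luminescence reports CAR activation.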

[9] = 10-beta competent E. coli microbial cell viability qHTS against the NCATS CANVASS Library (AID 1347376); note: series mostly up to about 46 µM
Procedure, shortened: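 Read-out: BacTiter-Glo ATP luminescence, taken 20 min after reagent addition. Beforehand, 10-beta competent E. coli at 0.2 OD had been incubated overnight at 37C with compounds at 11 concentrations.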

[10] = qHTS for H2AX Agonists against the NCATS CANVASS Library (AID 1347378)
Procedure, shortened: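 CHO-K1 cells (1000/well, overnight at 37C) exposed to compounds at several concentrations for 3 hr at 37C, 0.76% DMSO final. Lysates read by TR-FRET (phospho-H2AX S139 Eu-cryptate antibody / H2AX-d2 antibody) after 24 hr at room temperature; 665/615 nm ratio.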

[11] = Inflammasome Signaling qHTS Counterscreen: IL-1-beta AlphaLISA counterscreen against the NCATS CANVASS Library (AID 1347381);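 note: cell-free check with purified IL-1β in medium and no THP-1 cells; series mostly up to about 57 µM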
Procedure, shortened: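 Purified IL-1-beta (4 pg/well) + compound, 11-pt conc. series; acceptor beads 6 ug/mL + biotin-Ab 0.6 nM final, 1 h RT; SA-donor 24 ug/ml final, 30 min dark RT; read ex 680/em 615.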

[12] = qHTS for Activators of p53 Stress Response Pathway screened against the NCATS CANVASS Library (AID 1347388)
Procedure, shortened: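 Beta-lactamase reporter driven by p53 response elements in HCT-116 cells, read as the 460 nm/530 nm emission ratio after CCF4 loading, following 16 h of exposure to an 11-point series. Cell viability was measured in the same wells by CellTiter-Glo luminescence.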

[13] = qHTS assay for small molecule disruptors of mitochondrial membrane potential screened against the NCATS CANVASS Library (AID 1347389); note: nearly all actives have a fitted effect of over 60% in size; note: potency is the fitted concentration of half-maximal effect
Procedure, shortened: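 Mitochondrial membrane potential in HepG2: 1 h compound treatment (11-point concentration series), 30 min m-MPI dye at 37C, then dual fluorescence of J-aggregates (ex 540/em 590) and monomers (ex 490/em 535); lower red/green ratio indicates depolarization.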

[14] = Secretion counterscreen for inhibitors of the SERCaMP assay screened against the NCATS CANVASS Library (AID 1347390);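 note: light from luciferase secreted into medium read as a measure of general secretion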; note: potency is the fitted concentration of half-maximal effect
Procedure, shortened: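 SH-SY5Y cells with constitutively secreted GLuc reporter, 1000 cells/well, treated 20 h at 37C with compounds at 0.001 - 77 uM final; secreted luciferase read as luminescence after coelenterazine; Brefeldin A as positive control.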

[15] = Vero-766 cells viability qHTS against the NCATS CANVASS Library: Counterscreen for Zika virus inhibition assay (AID 1347394); note: nearly all actives have a fitted effect of over 60% in size; note: potency is the fitted concentration of half-maximal effect
Procedure, shortened: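 Vero 766 cells (1000/well), without Zika virus, were exposed to compounds for 72 h at 37C. Viability was measured by CellTiter Glo luminescence. Media-only wells served as 100% inhibition.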

[16] = HPAF-II 24hr Apoptosis Induction qHTS against the NCATS CANVASS Library (AID 1347356)
Procedure, shortened: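 Caspase-Glo 3/7 luminescence, read after 15 min room-temperature development, measures apoptosis in HPAF-II cells treated 24 h at 37 degrees C with an 11-point concentration series; 500 cells/well; doxorubicin control.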

[17] = HEK293 24hr Apoptosis Induction qHTS against the NCATS CANVASS Library (AID 1347359)
Procedure, shortened: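 Caspase-3/7 activation measured as luminescence from the DEVD-based Caspase-Glo reagent, 15 min at room temperature, following 24-hour compound treatment of HEK293 cells.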

[18] = Cytotoxicity qHTS for assessment of Hepg2 cells membrane integrity screened against the NCATS CANVASS Library (AID 1347387)
Procedure, shortened: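 Membrane damage quantified as fluorescent LDH-release signal (ex 560, em 590 nm) in HepG2 cells treated 5 hr at 37C. qHTS format, 11 concentrations spanning 0.59 nM - 46 uM final, cells plated at 2000 per well the night before.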

[19] = qHTS for activators of dead-cell proteases activity screened against the NCATS CANVASS Library (AID 1347392);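 note: luminescence from protease leaking out of membrane-damaged cells cleaving impermeant substrate; rising signal means more cytotoxicity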
Procedure, shortened: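 Luminescent dead-cell protease readout (AAF-aminoluciferin, 15 min, room temperature) after 5 h compound treatment of HepG2 cells (2000/well, pre-attached 18 h). Eleven concentrations.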

[20] = qHTS for Hypoxia signaling pathway (HIF-1) agonists against the NCATS CANVASS Library (AID 1347375)
Procedure, shortened: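 Beta-lactamase reporter under HRE control in ME-180 cells; compounds (11-point qHTS series) added after 5 hrs plating, then 17 hrs at 37C. FRET substrate read after 2 hr; same-well CellTiter-Glo luminescence gave viability and normalization.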

| Compound | Potency [1] | Potency [2] | Potency [3] | Potency [4] | Potency [5] | Potency [6] | Potency [7] | Potency [8] | outcome [9] | Potency [10] | outcome [11] | Potency [12] | Potency [13] | Potency [14] | Potency [15] | outcome [16] | Potency [17] | outcome [18] | Potency [19] | outcome [20] |
| --- | --- | --- | --- | --- | --- | --- | --- | --- | --- | --- | --- | --- | --- | --- | --- | --- | --- | --- | --- | --- |
| COc1cc(/C=C/C(=O)OC[C@@H](Cc2ccc(O)c(OC)c2)[C@@H](COC(=O)/C=C/c2ccc(O)c(OC)c2)Cc2ccc(O)c(OC)c2)ccc1O | 8.33 µM (active) | inactive | inactive | 14.8 µM (active) | 1.48 µM (active) | inactive | inactive | inactive | inactive | inactive | inactive | inactive | 7.41 µM (active) | 38.4 µM (active) | 7.41 µM (active) |  |  |  |  |  |
| C=C(C)CC[C@H](Cc1c(O)cc(O)c2c1O[C@H](c1ccc(O)cc1)CC2=O)C(=C)C | inactive | inactive | inactive | inactive | 23.4 µM (active) |  | inactive |  | inactive | inactive | inactive | inactive | 8.31 µM (active) | inactive | 18.6 µM (active) | inactive | inactive | inactive | inactive |  |
| CO[C@H]1[C@@H](OC(=O)/C(C)=C\[C@@H]2O[C@@H]2[C@H]2O[C@H]2C)[C@H](O)[C@H](OCC23C[C@@H]4[C@H](C)CC[C@H]4C4(C=O)CC2C=C(C(C)C)C34C(=O)O)O[C@@H]1C (some centres undefined) | inactive | inactive | inactive | inactive | inactive | inactive | inactive | inactive | inactive | inactive | inactive | inactive | inactive | inactive | inactive | inactive | inactive | inactive | inactive | inactive |
| CN1CC[C@]2(c3cccc4c3N[C@H]3N(C)CC[C@@]43[C@]34CCN(C)[C@H]3Nc3ccccc34)c3ccccc3N[C@H]12 | inactive | inactive | inactive | 7.43 µM (active) | inactive | 9.35 µM (active) |  | inactive | inactive | inactive | inactive | inactive | inactive | 19.3 µM (active) | 20.9 µM (active) | inactive | inactive | inactive | inactive | inactive |
| C/C1=C/[C@@H](C)[C@H](O)[C@@H](O)/C=C/CC/C=C/C(=O)O[C@@H]1[C@H](C)C(=O)CCCC1CC(=O)NC(=O)C1 | inactive | inactive | inactive |  | inactive | inactive | inactive | inactive | inactive | inactive | inactive | inactive | inactive | inactive | inactive | inactive | inactive | inactive | inactive | inactive |
| C/C(=C\CC[C@@H](C)[C@H]1CC[C@]2(C)C3=CCC4C(C)(C)[C@@H](O)C[C@@H](O)[C@]4(C)C3[C@H](O)C[C@@]12C)CO (some centres undefined) | inactive |  | inactive | inactive | inactive | inactive | inactive | inactive | inactive | inactive | inactive | inactive | inactive | inactive | 33.1 µM (active) | inactive | inactive | inactive | inactive | inactive |
| CC[C@H]1[C@H](C)[C@H](c2cc(OC)c(OC)cc2OC)[C@@H](C)[C@H](c2cc(OC)c(OC)cc2OC)[C@@]12C=C(OC)C(=O)C=C2OC | inactive | 21.6 µM (active) | inactive | 23.5 µM (active) |  | inactive | inactive | inactive | inactive | inactive | inactive | inactive |  | inactive | inactive | inactive |  | inactive | inactive | inactive |
| CC(C)[C@]12CC[C@@]3(C)[C@H](C)CC[C@H](O)[C@@]3(CC1)c1cc3c(cc12)[nH]c1ccccc13 | inactive | inactive | inactive | inactive | inactive | inactive | inactive | inactive | inactive | inactive | inactive | inactive | 11.7 µM (active) | inactive |  | inactive | inactive | inactive | inactive | inactive |
| C/C=C/C1C=CC2CC(C)CC(C)C2C1C(=O)CC(=O)NC(CO)C/C=C/CCCCC (centres undefined) | inactive |  | inactive | 1.32 µM (active) | 23.4 µM (active) | inactive | inactive | inactive | inactive | inactive | inactive | inactive |  |  |  | inactive | inactive | inactive | inactive | inactive |
| C[C@]12CCC[C@](C)(C(=O)O)[C@@H]1CC[C@@]1(C)c3cocc3CC[C@H]21 | inactive | inactive | inactive | inactive | inactive | inactive | inactive | inactive | inactive | inactive | inactive | inactive | inactive | inactive | inactive | inactive | inactive | inactive | inactive | inactive |
| CCC(=O)N[C@@H](C[C@H](C)C(Cl)(Cl)Cl)C(=O)N1C(=O)C=C(OC)[C@@H]1CC(C)C | inactive | inactive | inactive |  | inactive | inactive |  | inactive | inactive | inactive | inactive | inactive | inactive | inactive | inactive | inactive | inactive | inactive | inactive | inactive |
